Measured values as given in PubChem BioAssay (NCI).
This is part of a sample that, as a whole, favours compounds with a hit. Of some 83,000 tested, about 20% had one in any assay.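 Results are percent growth after 48 hours of single-concentration exposure. 100 means growth as in untreated cells, lower positive values show inhibition; negative values down to -100 show cell death.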 A number with no mark means an inactive call. Activity calls are given as the source filed them. How the source made its calls: active means growth percent below 10; inactive means the rest.

How the values were obtained:
Assay in all cases: NCI-60 one-dose screen, 48 h (100 = growth as untreated, 0 = no growth, -100 = all killed)
Details in all cases: 10 µM unless noted
[1] = system: NCI-H23 lung
[2] = system: NCI-H226 lung
[3] = system: NCI-H322M lung
[4] = system: HOP-62 NSCLC
[5] = system: NCI-H460 lung
[6] = system: HOP-92 NSCLC
[7] = system: NCI-H522 lung
[8] = system: A549/ATCC NSCLC
[9] = system: 786-0 renal
[10] = system: COLO 205 colon

SMILES | growth [1] | growth [2] | growth [3] | growth [4] | growth [5] | growth [6] | growth [7] | growth [8] | growth [9] | growth [10]
COc1ccc2nc3cc(Cl)ccc3c(N3CCN(c4ccnc(N5CCOCC5)n4)CC3)c2c1 | 46.1% | 89.2% | 94.4% | 71.5% | 76.5% | 56.3% | -51.4% (active) | 95.2% | 92.8% | 31.1%
COc1ccc(/C=c2/c(=O)[nH]c3nc4sc(C)c(C)c4c(=O)n23)cc1 | 90.7% | 94% | 98.7% | 100% | 88.3% | 92.6% | 74.4% | 79.7% | 88.1% | 111%
COC(=O)[C@@H]1CC[C@]2(C)[C@H](CC[C@@H]3O[C@@]32C)[C@@]1(C)CC(=O)c1ccoc1 | 98.5% | 91.8% | 102% | 95.1% | 101% | 93.3% | 80.4% | 83.3% | 107% | 113%
COc1ccc(S(=O)(=O)NCCNc2nccc(-c3c(-c4cccc(N)c4)nc4sccn34)n2)cc1 | 103% | 96.1% | 111% | 110% | 99.6% | 96.2% | 91.2% | 99.6% | 99% | 106%
O=C(Nc1ccc(CN2CCOCC2)cc1)c1[nH]ncc1Nc1ncnc2sccc12 | -3.72% (active) | 15.5% | 6.2% (active) | 20.1% | 3.28% (active) | 22.9% | 7.15% (active) | 13.6% |  | -34.9% (active)
Cn1c2ccccc2c2c3c(c4c5ccccc5n(CCCCCC#N)c4c21)C(=O)N(O)C3=O | 4.85% (active) | 25.1% | 48.8% | 27.2% | 2.84% (active) | -11.2% (active) | -51.9% (active) | 34.2% |  | 62.8%
COc1ccc(/C=C/C(=O)c2c(O)c(C)c(O)c3c2OC2=CC(O)=C(C(C)=O)C(=O)[C@]23C)cc1 | -32.9% (active) | -28.2% (active) | -17.9% (active) | -40% (active) | 1.69% (active) | -18.8% (active) | -32.2% (active) | -26.8% (active) | -29.7% (active) | -74.1% (active)
COc1ccc(CCN2CCCn3c2nc2ccccc2c3=O)cc1 | 32.7% | 37.3% | 45.4% | 48.1% | 10.7% | 46.5% | 12.2% | 28.6% |  | -10.2% (active)
Nc1ccc(N2CCOCC2)cc1 | 86.1% | 102% | 91.2% | 90.8% | 104% | 114% | 94.1% | 110% | 92.2% | 123%
O=C(O)c1cccc2c1-c1ccccc1C2=O | 98.4% | 91.6% | 83.9% | 95.3% | 105% | 80.8% | 88.2% |  | 102% | 99.8%
NC1=CC(=O)C(=O)c2ccccc21 | 72.7% | 98.1% | 102% | 98.2% | 106% | 106% | 80.6% |  | 92.8% | 117%
O=C1C(=O)N(CCCCn2cc(CO)nn2)c2ccccc21 | 98.2% | 97.4% | 108% | 96.3% | 101% | 106% | 90.1% |  | 99.9% | 111%
O=c1c2cccc3c(Nc4c(F)cccc4F)ccc(c32)c2nc3ccccc3n12 | 85.8% | 75.1% | 86.8% | 85.6% | 72.7% | 64.2% | 83% |  | 100% | 84.9%
CCCCCCCCCCCCCCCC(=O)OCC1OC(n2cnc3c(=S)nc(N)[nH]c32)C(OC(=O)CCCCCCCCCCCCCCC)C1OC(=O)CCCCCCCCCCCCCCC (stereo unspecified) | 66.2% | 76.7% | 72.2% | 47.8% | 63.4% | 56% | 66.1% |  | 61% | 90%
COc1ccc(C(=O)c2sc3nc(-c4ccccc4OC)ccc3c2N)cc1OC | 63.2% | 63% | 87.2% | 95.3% | 51.7% | 56.4% | 50.3% |  | 64.1% | 102%
Cc1cc(=O)oc2cc(Oc3nc(-c4cccs4)cn4c(-c5cccs5)cnc34)ccc12 | 56.6% | 83% | 89.4% | 59% | 50.5% | 7.71% (active) | 74.6% |  |  | 75%
C[C@@H]1CCC2=C(CCC[C@]2(C)C(=O)O)[C@@]1(C)CCc1ccoc1 | 99.4% | 85.7% | 93.4% | 96.5% | 96.9% | 85.1% | 77% |  | 112% | 112%
Cc1cc(Nc2nc(N3CCOCC3)nc3ccccc23)n[nH]1 | 80.5% | 57.7% | 65.8% | 78% | 68.9% | 60.7% | 40.2% |  | 49.9% | 65.4%
S=c1[nH]nc(CSc2ncnc3c2c(-c2ccccc2)cn3-c2ccc(Cl)cc2)o1 | 92.7% | 89.5% | 97.9% | 91% | 99.4% | 92.9% | 89.5% |  | 102% | 99.1%
O=C(CNC1C2CC3CC(C2)CC1C3)Sc1nnc2sc3ccccc3n12 (stereo unspecified) | 95% | 91.3% | 113% | 104% | 97.9% | 46.2% | 96.4% | 108% |  | 106%
COc1ccc(-c2cnoc2-c2cc(OC)c3c(c2)OCCO3)cc1 | 16.7% | 61.8% | 45% | -8.55% (active) | 3.25% (active) | 31% | -39.1% (active) |  | 8.21% (active) | -58.4% (active)
COc1ccc(-c2cn3c(-c4ccc(OC)cc4)cnc3c(Oc3ccc4c(C)cc(=O)oc4c3)n2)cc1 | 33% | 70.7% | 82% | 40.9% | 26.4% | -13.6% (active) | 39.6% | 16.5% |  | 56.1%
O=C1C[C@H](Sc2nc(-c3ccc(F)cc3)cc(C(F)(F)F)n2)[C@H]2CO[C@@H]1O2 | 99.2% | 103% | 108% | 104% | 106% | 105% | -62.1% (active) | 102% |  | 75.8%
CCOC(=O)CC(=O)c1c(C)cc(C)cc1C | 111% | 104% | 114% | 110% | 105% | 111% | 62.5% |  | 98.3% | 117%
COc1nc2c(cc1S(=O)(=O)c1ccccc1)CCc1c-2cnn1-c1ccc(Cl)cc1 | 89.5% | 92.1% | 101% | 86.5% | 99.2% | 80.3% | 81.1% |  | 79.5% | 118%
C=C1CC[C@@H]2[C@](C)(COC(C)=O)[C@H](OC(C)=O)CC[C@@]2(C)[C@@H]1CC(Nc1ccc(S(=O)(=O)Nc2ccc(Cl)nn2)cc1)C1=CCOC1=O (stereo partly specified) | 58.2% | -10% (active) | 57% | 47.9% | 14.5% | 69.8% | -34.5% (active) |  | 58.8% | 18%
C/C=C/C(N)=O | 96.9% | 93.4% | 93.4% | 109% | 102% | 91.1% | 104% |  |  | 107%
O=C1C[C@H](N2C(=O)c3ccccc3S2(=O)=O)C2CO[C@@H]1O2 | 89.3% | 96.1% | 103% | 92.6% | 103% | 98.4% | -45.6% (active) |  | 96.9% | 64.1%
